In the supplement of paper PMC11001985:

Compound: C#CCNC(=O)CCSSCCC(=O)NCCc1ccc(C=O)c(C=O)c1
Test: lysine labeling ratio R10:1 (500 µM / 50 µM probe), SILAC-ABPP in living cells; higher = lower intrinsic lysine reactivity toward the probe, active = 2 or less
Details: HeLa; probe concentrations 500 vs 50 µM
Outline: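 In PBS at room temperature, living HeLa cells grown with SILAC light or heavy labels were treated with 50 µM or 500 µM of an alkyne-tagged, disulfide-linked lysine probe, with label swaps in both directions. Analysis was by LC-MS/MS on a TIMS-TOF Pro after click to biotin-azide, neutravidin capture and DTT release. For each lysine, R is the median across forward and reverse replicates of the filtered median high-probe/low-probe MS1 peptide ratio, capped at 20.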

Chain of UniProt Q15149 (Q15149 whole entry): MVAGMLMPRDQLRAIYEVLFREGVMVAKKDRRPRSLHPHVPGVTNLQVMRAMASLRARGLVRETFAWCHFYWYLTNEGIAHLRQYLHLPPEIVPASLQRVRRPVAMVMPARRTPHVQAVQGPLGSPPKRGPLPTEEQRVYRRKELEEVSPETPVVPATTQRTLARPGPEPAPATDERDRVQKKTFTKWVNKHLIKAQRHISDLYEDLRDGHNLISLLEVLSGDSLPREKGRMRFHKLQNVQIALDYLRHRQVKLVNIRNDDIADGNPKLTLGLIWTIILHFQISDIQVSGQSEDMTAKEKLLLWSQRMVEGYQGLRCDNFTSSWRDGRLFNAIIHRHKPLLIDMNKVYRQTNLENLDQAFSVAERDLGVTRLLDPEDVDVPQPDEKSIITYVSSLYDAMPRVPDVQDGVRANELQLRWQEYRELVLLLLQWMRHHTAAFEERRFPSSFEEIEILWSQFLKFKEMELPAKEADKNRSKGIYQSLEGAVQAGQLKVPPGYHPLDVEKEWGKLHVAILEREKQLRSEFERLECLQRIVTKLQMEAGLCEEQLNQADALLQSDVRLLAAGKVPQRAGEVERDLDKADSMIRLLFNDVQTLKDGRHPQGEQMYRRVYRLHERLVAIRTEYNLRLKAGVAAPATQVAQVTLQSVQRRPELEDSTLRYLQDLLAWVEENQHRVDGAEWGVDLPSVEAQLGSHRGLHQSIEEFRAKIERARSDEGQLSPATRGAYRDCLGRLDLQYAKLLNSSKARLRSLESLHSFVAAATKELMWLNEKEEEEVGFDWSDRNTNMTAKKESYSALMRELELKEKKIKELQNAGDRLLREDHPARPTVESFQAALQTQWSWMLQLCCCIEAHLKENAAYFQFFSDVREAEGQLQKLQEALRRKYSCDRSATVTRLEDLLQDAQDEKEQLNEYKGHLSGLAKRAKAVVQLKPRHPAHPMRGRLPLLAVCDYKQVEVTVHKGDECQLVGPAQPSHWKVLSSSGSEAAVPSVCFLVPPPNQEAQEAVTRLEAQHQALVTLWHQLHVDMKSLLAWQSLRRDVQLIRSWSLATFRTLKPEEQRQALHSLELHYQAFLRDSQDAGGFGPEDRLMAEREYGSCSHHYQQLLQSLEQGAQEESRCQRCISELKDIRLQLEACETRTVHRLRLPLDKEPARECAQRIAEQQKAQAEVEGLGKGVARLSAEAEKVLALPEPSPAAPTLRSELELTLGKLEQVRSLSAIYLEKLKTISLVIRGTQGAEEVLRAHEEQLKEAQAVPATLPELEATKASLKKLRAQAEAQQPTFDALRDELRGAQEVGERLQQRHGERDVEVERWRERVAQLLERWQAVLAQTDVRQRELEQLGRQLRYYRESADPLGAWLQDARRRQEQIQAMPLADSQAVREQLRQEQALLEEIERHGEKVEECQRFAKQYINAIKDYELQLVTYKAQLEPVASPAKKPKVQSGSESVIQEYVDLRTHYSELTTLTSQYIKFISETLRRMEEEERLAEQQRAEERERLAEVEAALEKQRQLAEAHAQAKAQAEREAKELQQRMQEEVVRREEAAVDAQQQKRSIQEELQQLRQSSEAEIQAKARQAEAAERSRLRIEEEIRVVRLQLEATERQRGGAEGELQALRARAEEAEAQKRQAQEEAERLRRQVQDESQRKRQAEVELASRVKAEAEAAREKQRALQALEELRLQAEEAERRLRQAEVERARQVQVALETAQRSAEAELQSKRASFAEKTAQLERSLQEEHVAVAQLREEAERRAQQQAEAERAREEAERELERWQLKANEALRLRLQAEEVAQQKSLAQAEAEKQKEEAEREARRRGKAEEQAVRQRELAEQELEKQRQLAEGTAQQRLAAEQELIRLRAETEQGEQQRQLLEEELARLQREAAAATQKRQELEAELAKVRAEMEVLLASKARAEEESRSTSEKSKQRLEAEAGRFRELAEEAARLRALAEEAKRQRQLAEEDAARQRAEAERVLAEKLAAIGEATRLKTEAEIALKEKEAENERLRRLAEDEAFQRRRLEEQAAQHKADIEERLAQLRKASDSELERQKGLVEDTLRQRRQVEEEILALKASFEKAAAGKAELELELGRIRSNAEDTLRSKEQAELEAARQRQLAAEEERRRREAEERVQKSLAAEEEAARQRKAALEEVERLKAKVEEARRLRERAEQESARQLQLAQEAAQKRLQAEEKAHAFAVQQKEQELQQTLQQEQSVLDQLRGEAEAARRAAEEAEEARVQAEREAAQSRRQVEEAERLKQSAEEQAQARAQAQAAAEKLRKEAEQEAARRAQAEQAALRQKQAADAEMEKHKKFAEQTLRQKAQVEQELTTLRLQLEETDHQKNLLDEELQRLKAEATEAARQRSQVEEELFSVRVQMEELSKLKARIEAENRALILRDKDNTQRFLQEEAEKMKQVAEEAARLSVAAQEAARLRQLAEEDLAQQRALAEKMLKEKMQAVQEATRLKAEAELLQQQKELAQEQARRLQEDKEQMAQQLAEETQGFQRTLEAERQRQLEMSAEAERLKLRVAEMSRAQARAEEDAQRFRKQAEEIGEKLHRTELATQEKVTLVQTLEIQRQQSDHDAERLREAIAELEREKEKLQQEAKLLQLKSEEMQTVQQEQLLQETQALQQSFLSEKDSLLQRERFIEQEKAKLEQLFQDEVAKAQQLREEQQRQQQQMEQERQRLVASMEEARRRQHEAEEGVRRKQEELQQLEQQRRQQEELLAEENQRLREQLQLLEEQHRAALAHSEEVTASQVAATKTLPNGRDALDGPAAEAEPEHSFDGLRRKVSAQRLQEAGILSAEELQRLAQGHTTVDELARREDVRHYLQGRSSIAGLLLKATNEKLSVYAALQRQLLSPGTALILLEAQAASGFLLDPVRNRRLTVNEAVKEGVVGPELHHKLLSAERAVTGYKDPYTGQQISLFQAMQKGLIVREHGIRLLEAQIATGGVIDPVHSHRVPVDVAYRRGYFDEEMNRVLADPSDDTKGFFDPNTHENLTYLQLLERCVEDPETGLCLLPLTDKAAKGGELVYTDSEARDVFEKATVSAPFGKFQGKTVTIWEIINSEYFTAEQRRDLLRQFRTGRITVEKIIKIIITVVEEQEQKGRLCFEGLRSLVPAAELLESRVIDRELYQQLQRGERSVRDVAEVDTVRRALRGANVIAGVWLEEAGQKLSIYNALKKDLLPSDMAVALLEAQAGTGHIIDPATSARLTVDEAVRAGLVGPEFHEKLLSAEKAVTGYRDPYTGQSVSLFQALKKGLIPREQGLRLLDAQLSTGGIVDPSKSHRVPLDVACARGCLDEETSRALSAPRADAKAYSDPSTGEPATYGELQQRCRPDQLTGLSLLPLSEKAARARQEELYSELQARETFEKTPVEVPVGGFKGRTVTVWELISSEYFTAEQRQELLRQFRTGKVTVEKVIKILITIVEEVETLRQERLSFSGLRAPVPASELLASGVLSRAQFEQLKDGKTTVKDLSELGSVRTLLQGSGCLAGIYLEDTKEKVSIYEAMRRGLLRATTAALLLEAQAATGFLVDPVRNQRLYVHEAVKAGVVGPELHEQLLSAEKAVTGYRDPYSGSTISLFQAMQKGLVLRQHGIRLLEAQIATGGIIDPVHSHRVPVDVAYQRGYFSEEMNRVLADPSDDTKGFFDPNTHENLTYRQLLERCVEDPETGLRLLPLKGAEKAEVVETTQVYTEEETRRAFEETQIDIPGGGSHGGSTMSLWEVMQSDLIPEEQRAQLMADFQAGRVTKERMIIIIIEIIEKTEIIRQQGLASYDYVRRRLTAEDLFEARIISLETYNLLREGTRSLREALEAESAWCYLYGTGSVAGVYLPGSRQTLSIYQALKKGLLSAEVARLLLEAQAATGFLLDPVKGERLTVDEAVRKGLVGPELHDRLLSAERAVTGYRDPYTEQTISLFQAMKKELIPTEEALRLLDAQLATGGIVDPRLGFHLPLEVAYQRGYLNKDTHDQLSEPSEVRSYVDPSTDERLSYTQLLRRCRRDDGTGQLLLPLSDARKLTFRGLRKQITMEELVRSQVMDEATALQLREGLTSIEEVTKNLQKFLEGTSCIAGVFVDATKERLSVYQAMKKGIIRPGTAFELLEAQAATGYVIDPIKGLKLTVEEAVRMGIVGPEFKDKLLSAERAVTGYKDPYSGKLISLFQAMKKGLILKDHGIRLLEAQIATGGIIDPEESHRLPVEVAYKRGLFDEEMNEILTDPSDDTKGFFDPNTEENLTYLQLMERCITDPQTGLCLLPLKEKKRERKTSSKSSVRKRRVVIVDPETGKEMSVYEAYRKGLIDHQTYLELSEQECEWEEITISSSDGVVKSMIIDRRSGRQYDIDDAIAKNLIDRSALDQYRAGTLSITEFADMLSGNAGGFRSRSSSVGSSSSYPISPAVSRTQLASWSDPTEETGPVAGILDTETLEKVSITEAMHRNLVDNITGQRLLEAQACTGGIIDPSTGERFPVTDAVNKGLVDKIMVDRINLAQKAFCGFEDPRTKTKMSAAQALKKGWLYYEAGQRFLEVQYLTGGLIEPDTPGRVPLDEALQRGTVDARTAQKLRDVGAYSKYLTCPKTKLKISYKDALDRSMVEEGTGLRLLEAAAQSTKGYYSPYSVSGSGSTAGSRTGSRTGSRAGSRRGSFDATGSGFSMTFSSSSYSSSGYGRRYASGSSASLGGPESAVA
Chain of UniProt P49773 (P49773 whole entry): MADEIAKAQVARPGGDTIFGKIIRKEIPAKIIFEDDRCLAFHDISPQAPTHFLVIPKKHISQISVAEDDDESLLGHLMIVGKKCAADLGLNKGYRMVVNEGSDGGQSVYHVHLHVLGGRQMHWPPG
Chain of UniProt Q15366 (Q15366 whole entry): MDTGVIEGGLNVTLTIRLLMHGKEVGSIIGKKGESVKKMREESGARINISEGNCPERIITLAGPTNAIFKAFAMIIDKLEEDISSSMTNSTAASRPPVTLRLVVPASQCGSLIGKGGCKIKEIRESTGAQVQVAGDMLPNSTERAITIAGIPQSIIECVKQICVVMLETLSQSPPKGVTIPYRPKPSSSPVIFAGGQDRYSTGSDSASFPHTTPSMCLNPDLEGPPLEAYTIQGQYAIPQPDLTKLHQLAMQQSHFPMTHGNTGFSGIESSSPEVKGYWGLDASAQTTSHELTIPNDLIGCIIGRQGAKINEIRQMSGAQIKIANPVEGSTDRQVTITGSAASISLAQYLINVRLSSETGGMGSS

Target	lysine labeling ratio R10:1
SPTAN1 (lysine site: K30) (UniProt Q13813)	5.74 (inactive)
UniProt Q32P28 (lysine site: K437)	1.13 (active)
TGFBR3 (lysine site: K667) (UniProt Q03167)	0.83 (active)
UniProt O94991 (lysine site: K280)	1.34 (active)
UniProt P61026 (lysine site: K136)	1.9 (active)
SLC3A2 (lysine site: K255) (UniProt P08195)	1.64 (active)
PA2G4 (lysine site: K376) (UniProt Q9UQ80)	1.5 (active)
CTTN (lysine site: K272) (UniProt Q14247)	1.57 (active)
UniProt Q15149 (lysine site: K1833)	2.22 (inactive)
CCT2 (lysine site: K441) (UniProt P78371)	1.98 (active)
FRAS1 (lysine site: K3278) (UniProt Q86XX4)	2.1 (inactive)
HINT1 (lysine site: K30) (UniProt P49773)	1.48 (active)
SLC9A6 (lysine site: K61) (UniProt Q92581)	4.56 (inactive)
EPHA2 (lysine site: K476) (UniProt P29317)	3.45 (inactive)
TPM4 (lysine site: K13) (UniProt P67936)	3.28 (inactive)
DDX5 (lysine site: K470) (UniProt P17844)	4.7 (inactive)
EPCAM (lysine site: K155) (UniProt P16422)	2.33 (inactive)
MYH9 (lysine site: K1845) (UniProt P35579)	1.57 (active)
UniProt P22413 (lysine site: K448)	0.527 (active)
HNRNPU (lysine site: K551) (UniProt Q00839)	1.98 (active)

Target	lysine labeling ratio R10:1
UniProt P62280 (lysine site: K30)	4.32 (inactive)
UniProt Q15149 (lysine site: K4513)	1.42 (active)
RPL3 (lysine site: K356) (UniProt P39023)	2.08 (inactive)
UniProt P05186 (lysine site: K241)	3.23 (inactive)
RPL35A (lysine site: K73) (UniProt P18077)	3.82 (inactive)
LRPAP1 (lysine site: K107) (UniProt P30533)	1.78 (active)
PLXNB2 (lysine site: K1110) (UniProt O15031)	4.66 (inactive)
FOLR1 (lysine site: K44) (UniProt P15328)	1.8 (active)
ITGA3 (lysine site: K407) (UniProt P26006)	2.96 (inactive)
HSPA9 (lysine site: K106) (UniProt P38646)	6.72 (inactive)
UniProt Q12891 (lysine site: K148)	1.46 (active)
TFPI (lysine site: K101) (UniProt P10646)	7.9 (inactive)
UniProt P21589 (lysine site: K478)	1.17 (active)
RPSA (lysine site: K52) (UniProt P08865)	1.63 (active)
PCBP2 (lysine site: K322) (UniProt Q15366)	4.37 (inactive)
UniProt Q9UHI8 (lysine site: K619)	2.67 (inactive)
SDCBP (lysine site: K223) (UniProt O00560)	2.46 (inactive)
UniProt P08727 (lysine site: K370)	3.4 (inactive)
THBS1 (lysine site: K201) (UniProt P07996)	3.89 (inactive)
TKT (lysine site: K543) (UniProt P29401)	9.07 (inactive)
